From PubChem BioAssay AID568 (Sanford-Burnham Center for Chemical Genomics, 2006)
Hit rate of the full screen: of about 83,000 compounds, fewer than 10 were called active. How the calls were made is not given here. Only a sample is shown. Results with a measured potency or affinity are listed apart.

What follows are molecules tested against Heat shock cognate 71 kDa protein (Homo sapiens) (UniProt P11142) (assay: Hsc70 inhibitors, probe displacement, primary screen, biochemical, fluorescence polarization (AID 568)). Conditions: mP, at 20 µM, active compounds read high.
Sequence of Heat shock cognate 71 kDa protein (Homo sapiens) (P11142 whole entry, looked up): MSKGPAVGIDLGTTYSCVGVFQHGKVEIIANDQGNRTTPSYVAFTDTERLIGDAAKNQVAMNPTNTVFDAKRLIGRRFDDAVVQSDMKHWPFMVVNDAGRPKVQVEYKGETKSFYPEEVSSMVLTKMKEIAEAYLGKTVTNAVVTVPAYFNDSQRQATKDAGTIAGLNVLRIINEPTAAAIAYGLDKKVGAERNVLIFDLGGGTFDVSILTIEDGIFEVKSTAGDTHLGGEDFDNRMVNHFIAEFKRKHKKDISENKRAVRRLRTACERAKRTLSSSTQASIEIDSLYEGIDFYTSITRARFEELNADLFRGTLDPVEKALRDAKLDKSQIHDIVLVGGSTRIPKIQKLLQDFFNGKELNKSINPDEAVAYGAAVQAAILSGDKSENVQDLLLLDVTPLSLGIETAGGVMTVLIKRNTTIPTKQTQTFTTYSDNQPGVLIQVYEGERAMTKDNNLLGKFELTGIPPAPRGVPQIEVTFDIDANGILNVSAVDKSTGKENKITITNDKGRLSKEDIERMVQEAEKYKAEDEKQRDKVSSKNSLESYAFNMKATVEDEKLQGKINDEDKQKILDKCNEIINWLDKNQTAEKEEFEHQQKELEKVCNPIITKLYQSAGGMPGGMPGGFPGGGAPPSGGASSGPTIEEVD
Sequence of Heat shock cognate 71 kDa protein (Homo sapiens) (P11142 whole entry, looked up): as above

displacement, inactive:
CCOC(=O)c1sc(=S)n(-c2ccccc2OC)c1N 4.2%
COc1ccc(N(CC(=O)Nc2cc(OC)ccc2OC)S(=O)(=O)c2c(C)nn(C)c2C)cc1 -0.1%
Oc1c(Cl)cc(Cl)c2c1NCCC2 1%
Oc1c(Cl)cc(Cl)cc1Sc1cc(Cl)cc(Cl)c1O 11.6%
NC(=O)CSc1nnc(Cc2ccc3c(c2)OCO3)n1C1CCCCC1 -4.2%
COc1cccc(Nc2c(F)c(F)c(F)c(F)c2C(=O)O)c1 3.7%
CC1(C)CC(=O)C2=C(C1)OC(N)=C(C#N)C21C(=O)N(Cc2ccccc2Cl)c2ccccc21 (stereo not given) -38.5%
O=C(CSc1nc(-c2ccco2)cc(C(F)(F)F)n1)NC1CCCCCCC1 -4.2%
Cc1ccc2c(c1)N(Cc1ccc3c(c1)OCO3)C(=O)C(C)O2 (stereo not given) -2.1%
O=C(Cn1cnc2c(nnn2Cc2ccccc2)c1=O)N1CCCc2ccccc21 2%
CC(=O)NCCc1ccc(S(=O)(=O)NC2OC(=O)c3ccccc32)cc1 (stereo not given) -3.3%
CC1(C)Cc2c(c(N3CCOCC3)nc3sc4c(=O)[nH]cnc4c23)CS1 -5%
C=CCN1C(=O)C2C(C(=O)NCc3ccccc3)C3C=CC2(O3)C1C(=O)NC(C)(C)C (stereo not given) -3.6%
O=C1CCCCCN1CSc1nc2ccccc2s1 5.1%
CCOC(=O)N1CCN(C(=O)CN(c2ccc3c(c2)OCO3)S(C)(=O)=O)CC1 0.1%
Oc1ccccc1-c1cc(-c2ccco2)[nH]n1 1.3%
CC(=O)Nc1ccc(S(=O)(=O)N(C)CC(=O)Nc2ccccc2N2CCOCC2)cc1 -0.5%
COc1ccc(-c2nc(CS(=O)CC(=O)NCc3cccnc3)c(C)o2)cc1 (stereo not given) 1.8%
Cc1ccc(C)c(N(CC(=O)NC2CCCC2)C(=O)CCCC(=O)Nc2ccccn2)c1 4.6%
CN1CCc2c(sc3c2C(=O)NC(/C=C/c2ccco2)N3)C1 (stereo not given) 5.2%
CCOc1c(Cl)cc(C(=O)NCCN2CCCCC2)cc1Cl -10.7%
Cc1ccccc1NC(=O)Cn1cccc1 -0.7%
Cc1ccc(-c2nn3c(-c4ccco4)nnc3c3ccccc23)cc1S(=O)(=O)NCC1CCCO1 (stereo not given) 1%
CC1CC(C)CN(CCCNC(=O)C2CCN(S(=O)(=O)N3CCCCC3)CC2)C1 (stereo not given) -3.8%
O=C(Nc1ccc(-c2nc3ccccc3[nH]2)cc1)c1ccco1 -7.1%
CC(C)N(C#N)c1nc(N2CCOCC2)nc(N2CCOCC2)n1 9.4%
CC1=C(C(=O)N(C)CCC#N)C2(CCCCC2)OC1=O -1.4%
O=C(NC(Cc1ccccc1)c1nc2ccccc2[nH]1)C1CC(=O)N(c2ccc3c(c2)OCCO3)C1 (stereo not given) -10.1%
Cc1ccc(C(=O)Nc2cc(=O)n(C)c(=O)n2C)o1 5.3%
O=C(CCCn1c(=S)[nH]c2cc3c(cc2c1=O)OCO3)N1CCN(c2ccccn2)CC1 -4.4%
Cc1cnc(NC(=O)c2cc3c(C)nn(-c4ccccc4)c3s2)s1 -5.6%
CC1CCN(C(=O)c2cc(-c3ccccc3O)on2)CC1 -5%
CCOC(=O)C1CCCN(CCC(=O)Nc2ccc(C)cc2)C1 (stereo not given) -2.2%
CCCCN(C(=O)CNC(=O)c1ccco1)C(C(=O)NC1CCCC1)c1ccc(OC)cc1 (stereo not given) 2.3%
O=C(Nc1ccc(F)c(F)c1)c1cccnc1 -5.4%
Cc1cc(C(=O)CN2C(=O)NC(c3ccccc3)(c3ccccc3)C2=O)c(C)n1Cc1ccccc1 -22.9%
Cc1nnc(SCC(=O)Nc2ccc(S(=O)(=O)N3CCCCC3)cc2)s1 -3.1%
CN(C)S(=O)(=O)c1ccc(NC(=O)c2c(F)cccc2Cl)cc1 -2.2%
Cc1c(C(=O)OCC(=O)N2c3ccccc3CC2C)oc2ccccc12 (stereo not given) -0.6%
O=C(NCCN1CCOCC1)Nc1ccc(Cl)cc1Cl -6.7%
